# High-throughput results as filed in PubChem BioAssay.
# HMGR II inh: blocks class II HMG-CoA reductase of Enterococcus faecalis | purified E. faecalis HMGR, NADPH absorbance 340 nm kinetic | inhibition, % at 10 µM | actives 0.41% (n = 190,000) | AID 1066;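 active = inhibition above a set limit, the median over all tested compounds plus 3 SD, cut at about 9.5% in these data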;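 also: enzyme runs in reverse so mevalonate oxidation gives rising NADPH absorbance; 0% = complete reaction with DMSO and 100% = background rate lacking mevalonate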
# 14-3-3 Bad PPI: disrupts binding of bovine 14-3-3 zeta to phospho-Bad peptide; TR-FRET 14-3-3zeta/Dy647-pBad peptide displacement, 1 h; inhibition, % at 21.7 µM; actives 0.71% (n = 220,000);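 active = inhibition above about 70%, limit read from the data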;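 also: 0% = full 14-3-3 plus peptide FRET controls and 100% = background without 14-3-3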
# Target sequence (P63103 whole entry, looked up): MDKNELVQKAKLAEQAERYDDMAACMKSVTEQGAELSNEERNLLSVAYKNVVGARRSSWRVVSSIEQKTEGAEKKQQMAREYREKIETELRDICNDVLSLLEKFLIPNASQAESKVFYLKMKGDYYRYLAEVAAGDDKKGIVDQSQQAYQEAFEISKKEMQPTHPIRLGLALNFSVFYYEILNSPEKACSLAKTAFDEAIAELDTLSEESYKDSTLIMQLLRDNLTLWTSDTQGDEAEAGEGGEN
# ROMK primary: modulates human ROMK potassium channel activity; P48048; Tet-inducible ROMK, thallium flux fluorescence; actives lie on both sides; B-score at 10 µM; actives 2% (n = 130,000); AID 1918;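 active = signal ratio slope over the read window, or its plate-corrected B-score, at least 3 SD from the plate mean, either direction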;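 also: B-score of the F/F0 ratio slope over 7 to 12 s after thallium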
# Target sequence (P48048 whole entry, looked up): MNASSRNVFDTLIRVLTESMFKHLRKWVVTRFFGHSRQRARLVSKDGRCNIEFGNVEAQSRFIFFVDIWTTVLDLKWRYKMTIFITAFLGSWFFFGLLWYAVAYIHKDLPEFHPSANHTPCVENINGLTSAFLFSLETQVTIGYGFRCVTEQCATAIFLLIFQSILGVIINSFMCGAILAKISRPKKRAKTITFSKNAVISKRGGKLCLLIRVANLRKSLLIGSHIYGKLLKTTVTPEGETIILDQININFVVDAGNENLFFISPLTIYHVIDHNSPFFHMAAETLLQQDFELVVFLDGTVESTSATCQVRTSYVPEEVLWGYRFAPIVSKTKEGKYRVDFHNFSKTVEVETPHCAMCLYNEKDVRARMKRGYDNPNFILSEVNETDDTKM
# m-calpain inh: calpain II (pig) inhibition; purified calpain II, fluorogenic peptide substrate, 30 min; inhibition, % at 16 µM; actives 0.37% (n = 220,000);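 active = inhibition above about 50%, limit read from the data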
# zVAD death inh: L929 zVAD cell death inhibition. L929 zVAD necroptosis rescue, ATP luminescence, 24 h; with zVAD 60 µM. viability rescue, % at 10 µM. actives 0.38% (n = 220,000). AID 1377;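 active = activation, scaled between plate controls, above about 75%, limit read from the data; inactive = activation under that limit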;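 also: 0% = zVAD with DMSO and 100% = DMSO alone without zVAD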
# TNF necrop inh: blocks TNF-alpha induced death of Jurkat FADD-/- cells | Jurkat FADD-/- TNF necroptosis rescue, ATP luminescence, 24 h; 0 = TNF only, 100 = no-TNF cells | activation (protection from cell death), % at 10 µM | actives 0.068% (n = 220,000) | AID 463075;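 active = activation, meaning protection from cell death, of at least 50% relative to plate controls; inactive = activation below 50%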;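 also: necroptosis triggered by 40 ng/mL TNF-alpha added together with compound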
# * = called active by the depositor; nt = no result given; [ ] = another dose, or the depositor's remark. The list is not random: actives were taken first. Their share in the collection is about 3%.
SMILES,HMGR II inh,14-3-3 Bad PPI,ROMK primary,m-calpain inh,zVAD death inh,TNF necrop inh
Cc1ccc(NC(=O)Cn2cnc3c(nnn3Cc3ccc(F)cc3)c2=O)cc1,-2.5,10.9,-0.0866,29.6,0.0,0.6
CCc1cc2c3c(c1)C(C)CC(C)(C)N3C(=O)/C2=C1\SC(=O)NC1=O (centres undefined),nt,12.8,nt,56.9*,0.2,0.7
CC(=O)c1ccc(NC(=O)C(=O)c2cn(CC(=O)N3CCCCC3)c3ccccc23)cc1,-2.5,9.7,nt,8.8,1.1,0.4
COc1ccc(C(=O)N2CCC(N3CCN(c4ccccc4)CC3)CC2)cc1,-0.1,89.1*,-0.448,19.0,0.7,1.0
COC(=O)[C@@]1(Cc2ccc(F)cc2)[C@H]2c3cc(C(=O)N4CCCC4)n(CCO)c3C[C@H]2CN1C(=O)c1ccccc1,-9.1,-8.4,-0.611,-46.5,-1.1,-5.4
CCN1C(=O)C(c2ccc(O)cc2)(c2ccc(O)cc2)c2ccccc21,-3.0,94.3*,-0.0259,-6.6,-0.5,-1.9
CC1(C)c2ccccc2-n2c1cc1oc(=O)cc(O)c1c2=O,nt,0.4,0.00404,47.2,2.3,-0.5
CN1CCN(CCOc2cccc(Cl)c2)CC1,-6.0,72.9*,nt,4.7,-0.5,-1.6
CCOc1ccc(N2CC(C(=O)Nc3ccccc3N3CCOCC3)CC2=O)cc1 (centres undefined),-7.6,10.2,0.685,14.6,0.4,0.7
CSc1nc(Cl)c(C#N)c(-c2ccc(C)cc2)n1,1.2,77.2*,nt,-10.9,0.7,-5.5
O=C(CCCN1Cc2ccccc2C1)c1ccc(F)cc1,-4.0,25.7,-0.135,2.2,0.0,2.5
Cc1[nH]n(-c2nc(-c3cccc([N+](=O)[O-])c3)cs2)c(=O)c1C,1.9,-6.4,1.02,-5.1,0.6,1.4
Cc1nn(Cc2ccc(Cl)cc2)c(C)c1NC(=O)CCCn1nc([N+](=O)[O-])c(Cl)c1C,-6.4,7.4,-0.228,5.9,nt,-1.9
Cc1oc(-c2ccc(Cl)cc2)[n+]([O-])c1C,0.0,83.8*,nt,-3.5,-0.2,-3.6
O=C(c1ccccc1)N1CCN(C2CCCCCC2)CC1,-4.8,72.3*,-0.484,-0.1,-0.4,-3.1
O=C(CSc1ccccc1)Nc1ccc(S(=O)(=O)Nc2ncccn2)cc1,-0.6,-0.2,0.586,-8.0,1.4,1.4
CC(=O)C(Cc1ccc(Cl)nc1)(Cc1ccc(Cl)nc1)C(C)=O,10.0*,-2.7,-0.629,-3.3,0.9,0.2
O=[N+]([O-])C(/C=C(\Cl)[N+](=O)[O-])=C1N(Cc2ccc(Cl)nc2)CCN1Cc1ccc(Cl)nc1,13.4*,5.5,nt,9.9,0.4,-13.2
Cc1ccccc1NC(=O)c1ccc(NS(=O)(=O)c2cc(C(C)(C)C)cc(C)c2C)cc1,-1.6,2.8,nt,-23.6,2.4,1.5
CCn1c(O)c(C#N)c(C)cc1=O,nt,-15.7,nt,10.0,-0.5,2.4
COCCn1c(=N)c(C(=O)NCc2ccco2)cc2c(=O)n3cc(C)ccc3nc21,16.5*,-9.5,-1.47,-369.9,-1.6,0.5
COCCNC(=O)c1onc(CSc2cc(C)ccc2C)c1C(=O)O,2.7,77.8*,-0.0885,20.2,0.3,-1.2
CCC1=C(OC(=O)N(CC)CC)N2C(=O)OC(=NCC3CC3)[C@]2(C)[C@H]2C1=CC[C@H]1C(=O)N(CC)C(=O)[C@H]12,nt,-2.9,nt,21.9,-0.3,4.2
CSc1cccc(NC(=O)CN(Cc2ccc(Cl)cc2)S(C)(=O)=O)c1,-3.3,-4.9,-1.51,20.6,-0.1,-0.6
COc1ccc(CCN2C(=O)CS/C2=N\NC(=O)c2ccc(C(C)(C)C)cc2)cc1OC,-2.5,-6.0,nt,4.2,-0.9,1.2
SMILES,HMGR II inh,14-3-3 Bad PPI,ROMK primary,m-calpain inh,zVAD death inh,TNF necrop inh
COC(=O)N/N=C/c1cc(C)n(-c2ccccc2)c1C,-2.9,-9.8,0.861,6.4,0.1,0.7
O=C(COC(=O)CCOc1ccccc1)Nc1ncc(Cl)cc1Cl,-7.9,-6.8,-1.12,-47.2,nt,1.1
Cc1ccc(Cl)cc1NC(=O)COC(=O)c1ccc(COc2ccc3c(C)cc(=O)oc3c2)cc1,2.0,78.1*,-0.348,17.7,0.5,0.8
COc1cc(NS(=O)(=O)c2ccc(NC(=S)NC(=O)c3sc4ccccc4c3Cl)cc2)ncn1,0.5,-3.5,nt,57.5*,2.0,3.3
CCOC(=O)c1sc(N)nc1C(C)(C)C,-3.2,74.1*,nt,11.5,-0.3,-2.7
CCn1cc(/C=N/NC(=O)COc2cccc3cccnc23)c2ccccc21,-1.0,80.4*[fluorescence artefact?],-0.214,4.0,2.5,2.6
CCCN(CCC)C(=O)CC(c1ccc(F)cc1)c1ccco1 (centres undefined),-3.3,-20.3,-1.33,-81.6,-0.5,-4.1
Clc1ncc(CN2CCN(Cc3ccccc3)CC2)s1,-2.7,-10.7,nt,30.8,-0.1,-0.7
O=C(c1ccc(F)cc1)C1CCN(C(=S)NCC2CCCO2)CC1 (centres undefined),11.6*,-14.2,-1.59,-22.2,-0.6,-1.6
COc1ccc(NC(=S)NC(=O)c2ccccc2Cl)cc1,-2.5,-9.2,5.35*,1.1,1.1,0.4
COC(=O)c1ccc2c(=O)n(CC3CCCO3)c(SCC(=O)NCCc3ccc(S(N)(=O)=O)cc3)nc2c1 (centres undefined),-3.1,-3.8,0.182,-23.6,1.3,1.6
CCn1cc(/C=N\NC(=O)C2(C)CC2(Cl)Cl)c(C)n1 (centres undefined),1.4,-8.7,0.027,-9.1,0.9,1.2
COc1ccc(N(CC(=O)Nc2cc(C)cc(C)c2)S(=O)(=O)c2ccccc2[N+](=O)[O-])c(OC)c1,9.9*,-2.5,-1.07,-119.1,3.1,1.6
COc1ccc(/C=C2\CC/C(=C\c3ccc(OC)cc3OC)C2=O)c(OC)c1,-2.6,-10.3,-2.73*,-45.5,2.5,0.0
CCOc1cc(N2CCOCC2)c(OCC)cc1NC(=O)CN1CCCC1,0.6,38.5,nt,22.7,0.8,1.9
Cc1nc(-c2ccccc2)sc1-c1nc(-c2cccnc2)ncc1S(=O)(=O)c1ccccc1,-2.0,-3.0,-0.39,25.2,0.1,-0.5
CCN1CCN(C(=O)CN(c2cc(OC)ccc2OC)S(C)(=O)=O)CC1,-3.5,2.0,nt,2.2,0.1,0.2
Cc1ccc(C(=O)NC(=S)Nc2cccc(-c3nc4ccccc4s3)c2)cc1,10.2*,-10.3,nt,-0.4,0.1,-2.2
COc1cccc(C(=O)N2CCC(N3CC(C)OC(C)C3)CC2)c1 (centres undefined),-5.1,26.3,0.109,-17.8,-0.1,1.2
O=C(Nc1ccc(Oc2ccccc2)cc1)C1CCN(c2ncccn2)CC1,-4.2,78.5*,nt,22.6,0.4,-2.1
CCN=C1NN=C(c2cc(C)n(CCc3ccccc3)c2C)CS1,3.1,92.0*,-0.0174,-147.9,3.6,-0.1
CN(c1ccccc1)S(=O)(=O)c1cccc(NC(=O)c2cncc(Br)c2)c1,nt,-0.8,nt,-4.2,1.2,-0.1
S=c1nc(C2CC2)n(-c2ccccc2)[nH]1,nt,-7.5,nt,1.2,-0.1,1.2
Nc1n[nH]c(N)c1N=Nc1ccc(F)cc1,2.3,-1.1,0.589,50.8*,-0.7,-2.4
N#Cc1ccc(C(c2nnnn2Cc2ccccc2)N2CCCC2)cc1 (centres undefined),6.3,70.0*,nt,-34.3,0.1,0.1
Cc1nn(-c2ccccc2)c(C)c1NC(=O)COc1ccc(Br)cc1Cl,-8.0,-11.5,nt,5.3,0.6,-0.1
